# From PubChem BioAssay (Tox21)
# “And” between values parts separate entries of the source, which are not always exact repeats. Equal values may be shown once. More than one record can exist for a structure, and the calls need not agree. The source made the active and inactive calls. A call without a number means that no potency is given here. Unless noted, calls come from the whole dose curve; as a rule, active = well fitted curve in the direction sought with a large enough effect in the repeat runs; inconclusive = weak or mixed curves; inactive = no such curve, though single readings can be large; an effect the other way counts as inactive or inconclusive.
# Experiments:
# [1] = qHTS assay to identify small molecule antagonists of the glucocorticoid receptor (GR) signaling pathway - cell viability counter screen (AID 720693); note: nearly all actives have a fitted effect of over 55% in size
# [2] = qHTS assay for identifying genotoxic compounds that show differential cytotoxicity against isogenic chicken DT40 cell lines with known DNA damage response pathways - wild type cell line (AID 743012); note: nearly all actives have a fitted effect of over 60% in size; note: potency is the fitted concentration of half-maximal effect
# Summary of the method: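 Parental DNA repair-proficient DT40 cells, 300 per well, were pre-incubated ~0.5 h at 37 C/5% CO2, pin-dosed with compounds in DMSO, then incubated 40 h. Viability was read as CellTiter-Glo luminescence after 30 min at room temperature.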
# [3] = qHTS assay for identifying genotoxic compounds that show differential cytotoxicity against isogenic chicken DT40 cell lines with known DNA damage response pathways - Rev3 mutant cell line (AID 743014); note: nearly all actives have a fitted effect of over 55% in size; note: potency is the fitted concentration of half-maximal effect
# [4] = qHTS assay for identifying genotoxic compounds that show differential cytotoxicity against isogenic chicken DT40 cell lines with known DNA damage response pathways - Rad54/Ku70 mutant cell line (AID 743015); note: nearly all actives have a fitted effect of over 60% in size; note: potency is the fitted concentration of half-maximal effect
# [5] = qHTS assay to identify small molecule antagonists of the androgen receptor (AR) signaling pathway - cell viability counter screen (AID 743033; note: nearly all actives have a fitted effect of over 45% in size)
# [6] = target: Androgen receptor (Homo sapiens) (UniProt P10275); test: qHTS assay to identify small molecule antagonists of the androgen receptor (AR) signaling pathway (AID 743035; active = well fitted inhibition curve with a large enough effect in the signal ratio in the repeat runs, not every such curve was filed as active; inconclusive = weak or mixed curves, or effect the other way; inactive = no such curve, though single readings can be large or run the other way; the % refers to the signal ratio)
# Chain of Androgen receptor (Homo sapiens) (P10275 whole entry, looked up): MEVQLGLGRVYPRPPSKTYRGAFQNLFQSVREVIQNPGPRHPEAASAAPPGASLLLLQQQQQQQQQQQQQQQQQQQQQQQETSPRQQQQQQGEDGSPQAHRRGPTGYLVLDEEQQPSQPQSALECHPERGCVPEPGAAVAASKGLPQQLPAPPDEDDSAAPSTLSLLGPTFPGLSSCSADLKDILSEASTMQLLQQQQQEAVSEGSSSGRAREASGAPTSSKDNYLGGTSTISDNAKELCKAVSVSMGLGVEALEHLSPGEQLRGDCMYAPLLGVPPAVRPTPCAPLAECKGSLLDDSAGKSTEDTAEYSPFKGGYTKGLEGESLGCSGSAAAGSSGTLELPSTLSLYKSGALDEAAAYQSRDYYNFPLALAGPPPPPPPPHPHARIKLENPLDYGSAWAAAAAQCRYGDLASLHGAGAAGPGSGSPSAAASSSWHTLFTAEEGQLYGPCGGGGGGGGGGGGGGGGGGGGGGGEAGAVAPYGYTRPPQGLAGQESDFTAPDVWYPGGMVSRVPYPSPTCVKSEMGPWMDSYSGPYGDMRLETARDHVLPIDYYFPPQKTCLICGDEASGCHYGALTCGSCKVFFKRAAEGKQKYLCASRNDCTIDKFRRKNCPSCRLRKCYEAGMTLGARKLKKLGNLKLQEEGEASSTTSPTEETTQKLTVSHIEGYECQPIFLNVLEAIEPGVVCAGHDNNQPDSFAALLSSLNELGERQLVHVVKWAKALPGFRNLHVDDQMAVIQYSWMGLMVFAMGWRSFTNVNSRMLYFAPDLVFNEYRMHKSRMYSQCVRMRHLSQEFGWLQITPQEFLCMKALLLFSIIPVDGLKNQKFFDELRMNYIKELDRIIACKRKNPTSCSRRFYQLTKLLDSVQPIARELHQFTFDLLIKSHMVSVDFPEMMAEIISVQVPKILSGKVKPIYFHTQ
# Summary of the method: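 HEK293 cells stably carrying a UAS-driven beta-lactamase reporter (AR-UAS-bla GripTite) were plated for 4 h at 37C, then given compound and the agonist R1881 and incubated 16 h. Reporter activity was read by LiveBLAzer B/G FRET fluorescence after 2 h at room temperature.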
# [7] = target: Androgen receptor (Homo sapiens) (UniProt P10275); test: qHTS assay to identify small molecule agonists of the androgen receptor (AR) signaling pathway (AID 743036; active = well fitted activation curve with a large enough effect in the signal ratio in the repeat runs, with a control signal flat, not every such curve was filed as active; inconclusive = weak or mixed curves, or effect the other way; inactive = no such curve, though single readings can be large or run the other way; the % refers to the signal ratio)
# Summary of the method: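 AR-UAS-bla HEK293 cells, plated 4 h before dosing, were treated with compound for 16 h at 37C. beta-Lactamase reporter read after 2 h with LiveBLAzer B/G FRET substrate at room temperature.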
# [8] = target: Androgen receptor (Homo sapiens) (UniProt P10275); test: qHTS assay to identify small molecule agonists of the androgen receptor (AR) signaling pathway using the MDA cell line (AID 743040; note: nearly all actives have a fitted effect of over 20% in size; note: potency is the fitted concentration of half-maximal effect)
# Summary of the method: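 MDA-kb2 breast carcinoma cells carrying MMTV-luciferase (responsive to AR and GR), plated 5 h then treated 16 h with compounds at 37C, 0% CO2. Read-out was ONE-Glo luminescence after 30 min at room temperature.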
# [9] = target: Androgen receptor (Homo sapiens) (UniProt P10275); test: qHTS assay to identify small molecule antagonists of the androgen receptor (AR) signaling pathway using the MDA cell line (AID 743042; note: nearly all actives have a fitted effect of over 55% in size)
# Summary of the method: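 MDA-kb2 breast carcinoma cells carrying MMTV-luciferase (AR/GR responsive) were co-treated with compounds and the agonist R1881 for 16 h at 37C. Inhibition read as ONE-Glo luminescence; CellTiter-Fluor fluorescence measured in parallel for cytotoxicity.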
# [10] = qHTS assay to identify small molecule antagonists of the thyroid receptor (TR) signaling pathway - cell viability counter screen (AID 743064); note: nearly all actives have a fitted effect of over 50% in size; note: potency is the fitted concentration of half-maximal effect
# Summary of the method: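 GH3.TRE-Luc rat pituitary cells dosed after 4 hr plating, co-stimulated with T3 at 1 nM final, incubated 23.5 h at 37 C. Viability measured in the same wells by CellTiter-Fluor fluorescence after 30 min further at 37 C.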
# [11] = qHTS assay to identify small molecule antagonists of the thyroid receptor (TR) signaling pathway (AID 743065); note: nearly all actives have a fitted effect of over 55% in size; note: potency is the fitted concentration of half-maximal effect
# Summary of the method: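 GH3.TRE-Luc rat pituitary cells (two TREs driving luciferase) were dosed with compound, then stimulated with 1 nM T3 (final) for 23.5 h at 37 C. ONE-Glo luminescence was the read-out, with CellTiter-Fluor fluorescence as the cytotoxicity counter-screen.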
# [12] = tested on: thyroid hormone receptor (rat, GH3 cells); test: qHTS assay to identify small molecule agonists of the thyroid receptor (TR) signaling pathway (AID 743066; calls by dose curve)
# [13] = target: Estrogen receptor (Homo sapiens) (UniProt P03372); test: qHTS assay to identify small molecule antagonists of the estrogen receptor alpha (ER-alpha) signaling pathway (AID 743069; active = well fitted curve in the direction sought with a large enough effect in the signal ratio in the repeat runs, not every such curve was filed as active; inconclusive = weak or mixed curves, or effect the other way; inactive = no such curve, though single readings can be large or run the other way; the % refers to the signal ratio; note: potency is the fitted concentration of half-maximal effect)
# Chain of Estrogen receptor (Homo sapiens) (P03372 whole entry, looked up): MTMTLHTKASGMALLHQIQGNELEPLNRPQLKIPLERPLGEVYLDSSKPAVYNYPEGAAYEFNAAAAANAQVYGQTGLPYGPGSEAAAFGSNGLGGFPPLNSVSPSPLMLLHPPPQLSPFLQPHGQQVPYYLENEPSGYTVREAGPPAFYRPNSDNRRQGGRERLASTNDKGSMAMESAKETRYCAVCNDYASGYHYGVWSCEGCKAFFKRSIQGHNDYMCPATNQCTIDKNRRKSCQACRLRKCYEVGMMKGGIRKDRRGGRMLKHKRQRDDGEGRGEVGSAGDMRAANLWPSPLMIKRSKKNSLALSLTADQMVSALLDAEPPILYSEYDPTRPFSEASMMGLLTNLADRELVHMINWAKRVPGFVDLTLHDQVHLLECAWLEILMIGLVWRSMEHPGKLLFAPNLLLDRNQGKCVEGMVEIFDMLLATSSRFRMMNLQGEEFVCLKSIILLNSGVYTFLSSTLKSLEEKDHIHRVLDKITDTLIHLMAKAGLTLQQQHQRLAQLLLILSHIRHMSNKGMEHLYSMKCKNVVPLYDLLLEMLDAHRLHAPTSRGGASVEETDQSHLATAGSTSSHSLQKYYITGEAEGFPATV
# Summary of the method: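 HEK293 ER-alpha-UAS-bla GripTite cells, held overnight in 2% charcoal-stripped FBS, 5,000 cells/well, preincubated 4 h, then compound plus 17beta-estradiol for 18 h at 37C. Beta-lactamase read by LiveBLAzer B/G FRET substrate, 2 h at room temperature.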
# [14] = qHTS assay to identify small molecule antagonists of the estrogen receptor alpha (ER-alpha) signaling pathway - cell viability counter screen (AID 743074; calls by dose curve;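 note: HEK293 cells carrying ER-alpha-UAS-bla reporter stimulated with 17beta-estradiol; nearly all actives have a fitted effect of over 45% in size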)
# [15] = target: Estrogen receptor (Homo sapiens) (UniProt P03372); test: qHTS assay to identify small molecule agonists of the estrogen receptor alpha (ER-alpha) signaling pathway (AID 743075; calls by dose curve)
# [16] = qHTS assay to identify small molecule antagonists of the estrogen receptor alpha (ER-alpha) signaling pathway using the BG1 cell line (AID 743080; calls by dose curve;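 note: BG1 cells stimulated with 17beta-estradiol alongside compound; series mostly up to about 70 µM; nearly all actives have a fitted effect of over 25% in size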)
# Summary of the method: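 Seeding, 24 h rest, compound transfer from DMSO, 17beta-estradiol addition, 21.5 h incubation, CellTiter-Fluor (30 min, 37 C), then ONE-Glo (30 min, room temperature): this sequence was run on BG1-Luc-4E2 reporter cells.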
# [17] = qHTS assay to identify small molecule antagonists of the estrogen receptor alpha (ER-alpha) signaling pathway using the BG1 cell line - cell viability counter screen (AID 743081);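 note: compound given together with 17beta-estradiol as the ER stimulus; series mostly up to about 70 µM; nearly all actives have a fitted effect of over 45% in size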
# [18] = target: Aromatase (Homo sapiens) (UniProt P11511); test: qHTS assay to identify aromatase inhibitors (AID 743083)
# Chain of Aromatase (Homo sapiens) (P11511 whole entry, looked up): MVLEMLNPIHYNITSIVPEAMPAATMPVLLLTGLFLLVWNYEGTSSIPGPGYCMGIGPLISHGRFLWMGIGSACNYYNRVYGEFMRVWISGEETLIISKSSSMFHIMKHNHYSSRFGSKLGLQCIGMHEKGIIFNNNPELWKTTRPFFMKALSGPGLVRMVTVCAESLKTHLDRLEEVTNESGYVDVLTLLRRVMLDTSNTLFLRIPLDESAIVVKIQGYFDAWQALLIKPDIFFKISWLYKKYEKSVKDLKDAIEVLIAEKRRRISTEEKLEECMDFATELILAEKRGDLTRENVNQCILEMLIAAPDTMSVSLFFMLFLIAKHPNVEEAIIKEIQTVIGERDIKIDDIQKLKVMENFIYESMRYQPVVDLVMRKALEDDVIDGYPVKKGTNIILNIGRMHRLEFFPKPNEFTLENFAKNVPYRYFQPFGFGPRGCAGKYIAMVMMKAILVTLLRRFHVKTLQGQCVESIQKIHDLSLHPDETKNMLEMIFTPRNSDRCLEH
# [19] = qHTS assay to identify small molecule antagonists of the androgen receptor (AR) signaling pathway using the MDA cell line - cell viability counter screen (AID 743041; note: nearly all actives have a fitted effect of over 45% in size)
# Summary of the method: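 MDA-kb2 AR-luc cells (MMTV-luciferase, AR/GR responsive) treated with compounds plus R1881 agonist for 16 h at 37C. CellTiter-Fluor added at 15.5 h; fluorescence read after 30 min in the same wells.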
# [20] = target: Estrogen receptor (Homo sapiens) (UniProt P03372); test: qHTS assay to identify small molecule agonists of the estrogen receptor alpha (ER-alpha) signaling pathway using the BG1 cell line (AID 743079); note: nearly all actives have a fitted effect of over 20% in size; note: potency is the fitted concentration of half-maximal effect
Structure (SMILES),outcome [1],Potency [2],Potency [3],Potency [4],outcome [5],Potency [6],outcome [7],Potency [8],outcome [9],Potency [10],Potency [11],outcome [12],Potency [13],Potency [14],outcome [15],outcome [16],Potency [17],Potency [18],Potency [19],Potency [20]
OCCN(CCO)c1ccccc1,inactive,inactive,inactive,inactive,inactive,inactive,inactive,inactive,inactive,inactive,inactive,inactive,inactive,inactive,inactive,inactive,inactive,inactive,,
CC1(C)O[C@@H]2C[C@H]3[C@@H]4CCC5=CC(=O)CC[C@]5(C)[C@@]4(F)[C@@H](O)C[C@]3(C)[C@]2(C(=O)CCl)O1,inactive,inactive,inactive,inactive,inactive,,,,,inactive,inactive,inactive,inactive,inactive,,,inactive,inactive,inactive,inactive
CC(C)C1=CC2=CC[C@@H]3[C@](C)(CCC[C@@]3(C)C(=O)O)[C@H]2CC1,inactive,inactive,inactive,inactive,inactive,,,,,inactive,inactive,inactive,inactive and 54.9 µM [inconclusive] (active),inactive,inactive,inactive,inactive,inactive,inactive,inactive
COc1ccc(S(=O)(=O)Nc2nnc(CC(C)C)s2)cc1,inactive,inactive,inactive,inactive,inactive,,,,,inactive,inactive,inactive,inactive,inactive,inactive,inactive,inactive,inactive,inactive,inactive
O=C1CCCCCCCCCCC(=O)OCCO1,inactive,inactive,inactive,inactive,inactive,,,,,inactive,inactive,inactive,inactive,,inactive,,inactive,inactive,inactive,inactive
NCCCN1CCN(CCCN)CC1,inactive,inactive,inactive,inactive,inactive,inactive,inactive,inactive,inactive,inactive,inactive,inactive,inactive,inactive,inactive,inactive,inactive,inactive,inactive,inactive
O=S(=O)(O)C(F)(F)F,inactive,inactive,inactive,inactive,inactive,,,,,inactive,inactive,inactive,inactive,inactive,inactive,inactive,inactive,inactive,inactive,
CN(C)Cc1ccccc1,inactive,inactive,inactive,inactive,inactive,inactive,inactive,inactive,inactive,inactive,inactive,inactive,,inactive,,,inactive,inactive,inactive,
CC1=C2[C@H](/C=C(\C)C(=O)O)CC[C@@H](C)[C@H]2CC1,inactive,inactive,inactive,inactive,inactive,,inactive,inactive,inactive,inactive,inactive,inactive,,inactive,inactive,inactive,inactive,inactive,inactive,
OC[C@H]1O[C@@H](O[C@H]2[C@H](O)[C@@H](O)[C@H](O)O[C@@H]2CO)[C@H](O)[C@@H](O)[C@H]1O,inactive,inactive,inactive,inactive,inactive,inactive,inactive,inactive,inactive,inactive,inactive,inactive,inactive,inactive,inactive,inactive,inactive,inactive,inactive,inactive
Nc1cccc(S(=O)(=O)O)c1,inactive,inactive,inactive,inactive,inactive,inactive,inactive,inactive,inactive,inactive,inactive,inactive,inactive,inactive,inactive,inactive,inactive,inactive,inactive,inactive
Cc1nnc(SCC2=C(C(=O)O)N3C(=O)[C@@H](NC(=O)Cn4cnnn4)[C@H]3SC2)s1,inactive,inactive,inactive,inactive,inactive,,,,,inactive,inactive,inactive,inactive,inactive,inactive,inactive,inactive,inactive,inactive,inactive
CC1=C(CC(=O)O)c2cc(F)ccc2/C1=C\c1ccc(S(C)(=O)=O)cc1,inactive,inactive,inactive,inactive,inactive,inactive,,inactive,inactive,inactive,inactive,inactive,inactive,inactive,inactive,inactive,inactive,inactive,inactive,inactive
CCOC(=O)C1CC(=O)C(=C(O)C2CC2)C(=O)C1 (stereo not given),inactive,inactive,inactive,inactive,inactive,,,,,inactive,inactive,inactive,inactive,inactive,inactive,inactive,inactive,inactive,inactive,inactive
NNS(=O)(=O)c1ccc(Oc2ccc(S(=O)(=O)NN)cc2)cc1,inactive,inactive,27.3 µM (active),inactive,inactive,,,,,inactive,inactive,inactive,inactive,inactive,inactive,inactive,inactive,inactive,inactive,inactive
C[C@@H](N)C(=O)O,inactive,inactive,inactive,inactive,inactive,,inactive,inactive,inactive,inactive,inactive,inactive,,inactive,,,inactive,inactive,inactive,

Structure (SMILES),outcome [1],Potency [2],Potency [3],Potency [4],outcome [5],Potency [6],outcome [7],Potency [8],outcome [9],Potency [10],Potency [11],outcome [12],Potency [13],Potency [14],outcome [15],outcome [16],Potency [17],Potency [18],Potency [19],Potency [20]
CC1=CC(=O)CC(C)(C)C1=O,inactive,inactive,inactive,inactive,inactive,,,,,inactive,inactive,inactive,inactive,inactive,inactive,inactive,inactive,inactive,inactive,inactive
CN1CCN(c2c(F)cc3c(=O)c(C(=O)O)cn4c3c2SCC4)CC1,inactive,10.6 µM (active),18.8 µM (active),21.1 µM (active),inactive,,,,,inactive,inactive,inactive,inactive,inactive,inactive,inactive,inactive,inactive,inactive,inactive
CCc1cc(Cl)c(OC)c(C(=O)NC[C@@H]2CCCN2CC)c1O,inactive,5.96 µM (active) and 8.04 µM (active) and 6.68 µM (active),7.5 µM (active) and 9.02 µM (active) and 9.44 µM (active),11.9 µM (active) and 10.1 µM (active),inactive,,,,,23.7 µM (active) and 7.5 µM (active),23.7 µM (active) and 11.4 µM (active) and 11.9 µM (active),inactive,inactive,inactive,inactive,inactive,inactive,inactive,inactive,10.6 µM (active) and inactive
OCC(CBr)(CBr)CBr,inactive,inactive,inactive,inactive,inactive,,,,,inactive,inactive,inactive,inactive,inactive,inactive,inactive,inactive,,inactive,inactive
CCCCc1ccc2nc(NC(=O)OC)[nH]c2c1,inactive,0.0569 µM (active),0.0804 µM (active),0.114 µM (active),inactive,,,5.07 µM (active),inactive,114 nM (active),,,inactive,,,,inactive,inactive,inactive,2.27 µM (active)
CS(=O)(=O)c1ccc([C@@H](O)[C@@H](CF)NC(=O)C(Cl)Cl)cc1,inactive,4.03 µM (active),6.39 µM (active),7.17 µM (active),inactive,,,,,inactive,inactive,inactive,inactive,inactive,inactive,,inactive,inactive,inactive,inactive
CCC(=O)Nc1ccc(O)cc1,inactive,inactive,inactive,inactive,inactive,,,,,inactive,inactive,inactive,inactive,inactive,inactive,inactive,inactive,inactive,inactive,inactive
Clc1cccc(-c2cc(Cl)cc(Cl)c2)c1,inactive,inactive,inactive,inactive,inactive,,,,,inactive,inactive,inactive,inactive,inactive,,inactive,inactive,inactive,inactive,inactive
CCOC(=O)NCCC[Si](OCC)(OCC)OCC,inactive,inactive,inactive,inactive,inactive,,,,,inactive,inactive,inactive,inactive,inactive,inactive,inactive,inactive,inactive,inactive,inactive
CC(C)(CO)[C@@H](O)C(=O)NCCC(=O)O,inactive,inactive,inactive,inactive,inactive,,,,,inactive,inactive,inactive,inactive,inactive,inactive,inactive,inactive,inactive,inactive,inactive
Cc1ccsc1C(=CCCN1CCC[C@@H](C(=O)O)C1)c1sccc1C,inactive,inactive,inactive,inactive,inactive,inactive,inactive,inactive,inactive,inactive,inactive,inactive,inactive,inactive,inactive,inactive,inactive,inactive,inactive,21.1 µM (active)
CC/C=C\CCOC(=O)CCCCC,inactive,inactive,inactive,inactive,inactive,,,,,inactive,inactive,inactive,inactive,inactive,inactive,inactive,inactive,inactive,inactive,inactive
CCCCC1CCC(=O)O1 (stereo not given),inactive,inactive,inactive,inactive,inactive,,,,,inactive,inactive,inactive,inactive,inactive,inactive,inactive,inactive,inactive,inactive,inactive
Oc1ccccc1F,inactive,inactive,inactive,inactive,inactive,,,,,inactive,inactive,inactive,inactive,inactive,inactive,inactive,inactive,inactive,inactive,inactive
CC(C)C(=O)OC/C=C/c1ccccc1,inactive,inactive,inactive,inactive,inactive,,,,,inactive,inactive,inactive,inactive,inactive,inactive,inactive,inactive,inactive,inactive,inactive
Cc1ncc(CO)c(CN)c1O,inactive,inactive,inactive,inactive,inactive,inactive,inactive,inactive,inactive,inactive,inactive,inactive,inactive,inactive,inactive,inactive,inactive,inactive,inactive,
